Shown are actives, neighbours in structure and some others; about 2.9% of the full set was active somewhere.
PP1 counter = blocks human PP1-alpha phosphatase, a PP5 counter-screen. P62136. purified PP1alpha, OMFP fluorescence. inhibition, % at 6.7 µM. hit rate 0.9% among 320,000. AID 2235;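 active = inhibition above the mean inhibition of all tested compounds plus 3 SD, computed separately for each screening campaign, cut at about 15% in these data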
Target sequence (P62136 whole entry, looked up): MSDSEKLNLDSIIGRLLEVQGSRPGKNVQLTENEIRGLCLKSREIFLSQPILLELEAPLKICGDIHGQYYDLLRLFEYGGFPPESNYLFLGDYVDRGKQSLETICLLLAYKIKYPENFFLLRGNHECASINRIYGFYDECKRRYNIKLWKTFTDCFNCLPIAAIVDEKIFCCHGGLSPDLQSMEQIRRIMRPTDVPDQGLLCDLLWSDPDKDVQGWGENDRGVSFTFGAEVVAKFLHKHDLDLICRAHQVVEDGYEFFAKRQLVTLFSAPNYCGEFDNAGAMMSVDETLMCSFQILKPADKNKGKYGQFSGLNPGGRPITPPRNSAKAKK
NadD block = blocks S. aureus nicotinate mononucleotide adenylyltransferase | purified NadD enzyme, colorimetric absorbance read-out | inhibition, % at 20 µM | hit rate 0.78% among 360,000 | AID 602399; in the data active = inhibition above about 26%
Granule exo inh = blocks lytic granule exocytosis | TALL-104 LAMP-1 surface exposure, flow cytometry; cells stimulated with thapsigargin and PMA | inhibition, % at 10 µM | hit rate 0.66% among 360,000 | AID 651702;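 active = inhibition above about 55%, limit read from the data; inconclusive = no clear call, values can overlap the other calls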
Beta2AR agonist = agonists of human beta-2 adrenergic receptor inducing internalization | hit rate 0.43% among 340,000 | Am2.2-beta2AR cells, FAP receptor internalization, flow cytometry | response, % (no concentration beside the values) | AID 504454 | P07550;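 active = response above a set limit, near 3 SD of response in nonfluorescent compounds, cut at about 42% in these data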
GRK2 aptamer HTS = blocks RNA aptamer binding to human GRK2. hit rate 0.59% among 330,000. inhibition of aptamer binding, % at 10 µM. AID 488847. bead flow cytometry, FAM-aptamer displacement from GRK2;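 active = inhibition of aptamer binding above 40%, roughly 3 SD of noise, on plates passing a quality check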;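 also: median bead fluorescence of bound FAM aptamer so fluorescent compounds give negative values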
Numbers without * were called inactive; u = inconclusive; x = no result given.

SMILES | PP1 counter | NadD block | Granule exo inh | Beta2AR agonist | GRK2 aptamer HTS
Cc1ccc(Oc2c(C(N)=O)cc([N+](=O)[O-])cc2[N+](=O)[O-])cc1 | 1 | -1 | 26 | 57* | 2
Cc1cc(C)n(C(=O)c2cc3c(s2)CCCC3)n1 | -3 | -5 | 1 | 3 | 2
COc1cccc(OC)c1OCCN1CCCC1 | 2 | -6 | -12 | 2 | 0
O=C(Nc1ccc(Cl)cc1)C(Cl)C(=O)c1ccccc1 (configuration not stated) | 0 | -2 | 96* | 26 | 0
O=c1c(N=Nc2ccc(O)cc2)c(-c2ccccc2)[nH]n1-c1ccc([N+](=O)[O-])cc1 | -5 | 40* | -2 | 7 | 0
CCN(CC)S(=O)(=O)c1ccc(Cl)c(NC(=O)COc2ccc3c(C)cc(=O)oc3c2)c1 | 1 | 0 | -4 | -5 | 100*
COc1ccc(C(C)=O)cc1CSc1nnc(-c2ccc(Cl)cc2)n1-c1ccccc1 | 3 | 9 | 73* | 3 | 4
CCNC(=S)NNC(=O)c1cc(-c2ccc(OCC)cc2)nc2ccccc12 | -5 | 2 | 5 | -15 | 0
O=C(Cc1c(F)cccc1Cl)Nc1ccccc1-c1ccccc1 | -3 | -8 | 18 | 2 | 1
CCN(c1ccccc1)S(=O)(=O)c1ccc(NC(=O)c2nc(S(C)(=O)=O)ncc2Cl)cc1 | 2 | 3 | 26 | 104* | 0
O=C(O)c1ccc(N2C(=O)/C(=C/c3ccc(-c4ccc([N+](=O)[O-])cc4)o3)C=C2c2ccccc2)cc1 | -1 | 56* | 56* | -195 | 3
CC(C)(C)CC(=O)Nc1nn[nH]n1 | 3 | -5 | 1 | 1 | 2
Cc1ccc(S(=O)(=O)C2(C(=O)Nc3ccc(F)cc3)CC2)cc1 | 1 | -2 | 0 | 0 | 2
CCN(CC(=O)Nc1c(F)cccc1F)C(=O)/C=C/c1ccc(Br)s1 | 0 | -5 | -1 | -6 | 0
CCn1c(O)c(N=NC(=O)c2ccc(CSc3nncn3C)cc2)c2ccccc21 | 0 | 9 | 0 | 53* | 1
COc1cccc(/C=N/NC(=S)NCCc2ccccc2)c1 | 2 | -13 | 58* | -2 | 0
Cc1ccc(S(=O)(=O)N[C@@H](Cc2ccccc2)C(=O)CCl)cc1 | -2 | -1 | 4 | 53* | 0
C=C[C@]1(C)C=C2C(=O)[C@@]3(O)OC(=O)[C@@]4(CCCC(C)(C)[C@H]34)[C@@]2(O)CC1 | x | -1 | 7 | x | x
O=C(c1ccccc1)c1ccc2cc(O)ccc2c1 | 2 | -6 | 1 | -3 | 67*
Cc1cc(Nc2cccc([N+](=O)[O-])c2)c2ccccc2n1 | -3 | -2 | 6 | 24 | 0
CN(C)C(CNc1ccc(S(C)(=O)=O)cc1[N+](=O)[O-])c1ccccc1 (configuration not stated) | 0 | -2 | -10 | 1 | 3
COc1ccc(-c2cc(C(=O)Nc3ccc(S(=O)(=O)Nc4ncccn4)cc3)c3ccccc3n2)cc1 | 3 | 22 | -5 | 19 | 0
CCSc1nc2ccccc2n1C(=O)/C=C\c1ccc(OC)c(OC)c1 | -4 | -4 | 1 | 51* | 1
Nc1ccc(-c2nc3cc(N)ccc3o2)cc1 | 1 | -5 | -4 | -11 | 0
CC(C)Oc1ccc(C(=O)N/N=C/c2ccc(-c3ccc(S(=O)(=O)Nc4ncccn4)cc3)o2)cc1 | 9 | 35* | 0 | 6 | 4
SMILES | PP1 counter | NadD block | Granule exo inh | Beta2AR agonist | GRK2 aptamer HTS
O=C(Nc1ccccc1C(=O)N1CCCCC1)c1cc(F)c(F)cc1Cl | -4 | -6 | -9 | 3 | 2
CCOC(=O)c1ccc(NC(=O)c2nc[nH]c2C(=O)N[C@H](C)CO)cc1 | x | -5 | -6 | x | x
CN(C)/C=N/C(=S)Nc1ccccc1F | -4 | 4 | 1 | 51* | 0
Cc1cccc(N=C2NC(=O)/C(=C/C=C/c3ccco3)S2)c1C | 6 | 72* | -2 | 2 | 3
CCNS(=O)(=O)c1ccc(CCC(=O)N2CCN(C(=O)OCC)CC2)cc1 | -1 | 2 | 0 | -6 | 2
Nc1nc(SCC(=O)N2CCN(c3ccc(F)cc3)CC2)n[nH]1 | 0 | -2 | -4 | -8 | 0

Bioassay records from PubChem.
